Compound activity from PubChem BioAssay.
SSB-PriA inh – inhibitors of Klebsiella pneumoniae PriA binding to SSB C-terminal tail, primary screen, biochemical, AlphaScreen; PriA–SSB C-terminal tail interaction (Klebsiella pneumoniae); AlphaScreen SSBct-PriA binding, biotinylated peptide; inhibition, % at 33 µM; 430,000 compounds, 0.6% hits; AID 1272365, 2023; in the data active = inhibition mostly above about 37%, no sharp cut-off; inactive = mostly below about 20%
Sa ugtP lethal – growth inhibition of ugtP-null S. aureus, primary screen, RN4220 ugtP deletion, OD600; 16 h; growth inhibition, % (test concentration not listed); 330,000 compounds, 0.54% hits; AID 1259309, 2017; in the data active = growth inhibition above about 68%
MazF activator – activators of E. coli MazEF toxin-antitoxin RNase, primary screen, biochemical, fluorescence, uHTS; activation, % at 20 µM; FAM/BHQ RNA-DNA oligo cleavage fluorescence, 5 h; 350,000 compounds, 0.32% hits; in the data active = activation above about 50%
Target sequence (P0AE70 whole entry, looked up): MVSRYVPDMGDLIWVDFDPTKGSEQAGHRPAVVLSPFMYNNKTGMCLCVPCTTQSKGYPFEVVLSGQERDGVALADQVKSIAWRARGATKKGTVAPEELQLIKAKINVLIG
BJeLR lethal – MLPCN primary cell-based screen for lethality selective to Ras in HRASV12 cells; BJeLR (HRASV12) viability, CellTiter-Glo ATP luminescence, 48 h; inhibition, % (concentration not given with the values); AID 1554, 2009; 300,000 compounds, 0.17% hits; in the data active = inhibition above about 50%
RN4220 kill – growth inhibition of S. aureus RN4220, primary screen, OD600; 16 h; inhibition, % (test concentration not listed); 330,000 compounds, 0.33% hits; AID 1259311, 2017; in the data active = inhibition above about 85%
Numbers stand for hits; ! = not confirmed by another sample. Hits are enriched below; roughly 1.2% of the tested compounds scored in any of these assays.

For Nc1nc(N(Cc2ccccc2)Cc2ccccc2)nc(C(F)(F)F)n1 the results were SSB-PriA inh inactive, Sa ugtP lethal 98.3, MazF activator inactive and RN4220 kill inactive.
Screening N#Cc1nccnc1N1CCC(CNS(=O)(=O)c2ccc3c(c2)OCCO3)CC1 returned SSB-PriA inh inactive.
For CCN(CC)CCN(C(=O)c1ccc(C(=O)c2ccccc2)cc1)c1nc2ccc(OC)cc2s1 the results were SSB-PriA inh inactive, Sa ugtP lethal inactive, MazF activator inactive, BJeLR lethal inactive and RN4220 kill inactive.
Screening COc1cccc2c1C(=N)c1c(O)c3c(c(O)c1C2=O)CC(O)(C(C)=O)CC3OC1CC(N)C(O)C(C)O1 (stereo unspecified) returned SSB-PriA inh 85 and MazF activator inactive.
CCOc1ccc(S(=O)(=O)N2CCN(C(=O)c3ccco3)CC2)cc1 was read as SSB-PriA inh inactive, Sa ugtP lethal inactive, MazF activator inactive, BJeLR lethal inactive and RN4220 kill inactive.
Screening CCCn1c(N)c(N2CCCCC2)c(=O)n(CC(=O)Nc2ccc(OC(F)(F)F)cc2)c1=O returned SSB-PriA inh inactive, Sa ugtP lethal inactive, MazF activator inactive, BJeLR lethal inactive and RN4220 kill inactive.
Nc1ccc2oc(-c3ccccc3Cl)cc(=O)c2c1O was read as SSB-PriA inh inactive, Sa ugtP lethal 94, MazF activator inactive, BJeLR lethal inactive and RN4220 kill inactive.
Cc1ncc(C[n+]2csc(C)c2C)c(N)n1 was read as SSB-PriA inh inactive, Sa ugtP lethal inactive, MazF activator inactive, BJeLR lethal inactive and RN4220 kill inactive.
For COc1ccccc1Nc1ccc2c(O)cc(S(=O)(=O)O)cc2c1 the results were SSB-PriA inh 51, Sa ugtP lethal inactive, MazF activator inactive and RN4220 kill inactive.
COC(=O)C(=CNc1cccc2ccccc12)[N+](=O)[O-] was read as SSB-PriA inh 55.
For CN1c2ccsc2/C(=N/Nc2ccccc2)CS1(=O)=O the results were MazF activator inactive and BJeLR lethal inactive.
Screening COc1ccccc1N=Nc1c(O)[nH]c2ccc(Br)cc12 returned SSB-PriA inh inactive, Sa ugtP lethal inactive, MazF activator 137.0, BJeLR lethal inactive and RN4220 kill inactive.
`CC(C)(C)NNC(=S)Nc1ccc(S(=O)(=O)N2CCOCC2)cc1` gave SSB-PriA inh inactive, Sa ugtP lethal inactive, MazF activator inactive, BJeLR lethal inactive and RN4220 kill inactive.
Cc1ccc(N(C(=O)c2ccccc2Cl)C2=NC(C)CS2)c(C)c1 (stereo unspecified) was read as SSB-PriA inh inactive, Sa ugtP lethal 88.4, MazF activator inactive, BJeLR lethal inactive and RN4220 kill inactive.
For Cc1cccc(N=C2NN=C(c3ccc4c(c3)OCCO4)CS2)c1 the results were SSB-PriA inh inactive, Sa ugtP lethal inactive, MazF activator inactive, BJeLR lethal inactive and RN4220 kill inactive.
Screening Cc1onc(-c2c(Cl)cccc2Cl)c1C(O)c1ccccc1 (stereo unspecified) returned SSB-PriA inh inactive, Sa ugtP lethal inactive, MazF activator inactive, BJeLR lethal inactive and RN4220 kill inactive.
Cc1ccc(S(=O)(=O)Nc2ccc(O)c3ncccc23)cc1 was read as SSB-PriA inh 45.7!, Sa ugtP lethal inactive, MazF activator inactive, BJeLR lethal inactive and RN4220 kill inactive.
Cc1c(C=NNC(=O)c2ccc(O)cc2)c2ccccn2c1C(=O)c1ccc(F)cc1 was read as SSB-PriA inh inactive, Sa ugtP lethal inactive and RN4220 kill inactive.
For CN(C)C=NC1=C(C#N)C(c2cccs2)c2ccc3ccccc3c2O1 (stereo unspecified) the results were SSB-PriA inh inactive, Sa ugtP lethal inactive and RN4220 kill inactive.
For CCCC(CN1CCCC1CN1C(N)=NCC1Cc1ccccc1)N1CC(Cc2ccccc2)N(CCc2ccc(Cl)c(Cl)c2)C1=N (stereo unspecified) the results were Sa ugtP lethal 101 and RN4220 kill 101.
CCN(CC)Cc1c(C(=O)NN=Cc2c(Cl)cccc2Cl)nnn1-c1nonc1N was read as SSB-PriA inh inactive, Sa ugtP lethal inactive and RN4220 kill inactive.
For O=C(CSc1n[nH]c(-c2cccnc2)n1)Nc1ccccc1 the results were SSB-PriA inh inactive, Sa ugtP lethal inactive, MazF activator inactive, BJeLR lethal inactive and RN4220 kill inactive.
`O=C(NN=Cc1c(O)ccc2ccccc12)c1ccc[n+](CCO)c1` gave SSB-PriA inh 41.2.
For CCCCNC(=S)NCc1ccc2c(c1)cc(C)n2C the results were SSB-PriA inh 83, Sa ugtP lethal inactive, MazF activator inactive, BJeLR lethal inactive and RN4220 kill inactive.
Cc1nc2cc(NC(=O)C3CCCCN3S(=O)(=O)c3cccs3)ccc2s1 (stereo unspecified) was read as SSB-PriA inh inactive.
Screening Cc1ccc2sc(NC(=O)CN3C(=O)CCC3=O)nc2c1C returned SSB-PriA inh 104, Sa ugtP lethal inactive, MazF activator inactive, BJeLR lethal inactive and RN4220 kill inactive.
`CCCCCCCCC(=O)N1CCN(c2cc3c(cc2F)c(=O)c(C(=O)O)cn3CC)CC1` gave SSB-PriA inh inactive, Sa ugtP lethal inactive, MazF activator inactive, BJeLR lethal inactive and RN4220 kill inactive.
Screening COc1ccccc1NS(=O)(=O)c1ccc(NN=C2CCCCC2)c([N+](=O)[O-])c1 returned SSB-PriA inh 61.6, Sa ugtP lethal inactive, MazF activator inactive, BJeLR lethal inactive and RN4220 kill inactive.
Cc1ccc(CSc2ncnc3c2cnn3Cc2ccccc2)cc1C was read as SSB-PriA inh inactive, Sa ugtP lethal 93, MazF activator inactive, BJeLR lethal inactive and RN4220 kill inactive.
For CON=Cc1ccc(N2CCCC2)c([N+](=O)[O-])c1 the results were SSB-PriA inh 39, Sa ugtP lethal inactive and RN4220 kill inactive.
CN1CCN(CCC(=O)N/N=C/c2ccccn2)CC1 was read as MazF activator inactive and BJeLR lethal inactive.
For Cn1cccc1C(O)CNC(=O)NC1CCCCC1 (stereo unspecified) the results were SSB-PriA inh inactive.
Screening O=C(NCCn1ccnc1-c1ncccn1)c1ccccc1Cl returned SSB-PriA inh 78.0.
Screening COC(=O)c1sc(C(C)(C)C)cc1CS(=O)(=O)c1ccc(Cl)cc1 returned SSB-PriA inh inactive, Sa ugtP lethal inactive, MazF activator inactive, BJeLR lethal inactive and RN4220 kill inactive.
`O=C(Nc1cc(Sc2ccccn2)cc([N+](=O)[O-])c1)c1cccc(F)c1` gave SSB-PriA inh inactive, Sa ugtP lethal inactive, MazF activator 52, BJeLR lethal inactive and RN4220 kill inactive.
Screening O=C(CCCCCN1C(=O)c2ccccc2C1=O)Nc1ccccc1 returned SSB-PriA inh inactive, Sa ugtP lethal inactive, MazF activator inactive, BJeLR lethal inactive and RN4220 kill inactive.
Screening Cc1ccc(-c2ccc(/C=C3/N=C(c4cccs4)OC3=O)o2)cc1Cl returned SSB-PriA inh inactive.
`Cc1ccc(S(=O)(=O)N2C(c3ccc(Cl)c(Cl)c3)CC=C(C(=O)O)C2c2ccccc2)cc1` (stereo unspecified) gave Sa ugtP lethal 90.3 and RN4220 kill inactive.
Screening N#C/C(=C(/O)COC(=O)c1ccccc1O)c1nc2ccccc2s1 returned SSB-PriA inh inactive, MazF activator inactive and BJeLR lethal inactive.
CC1CC=CC2C1C(=O)N(Cc1ccccc1)C2c1ccc2ccccc2c1Br (stereo unspecified) was read as Sa ugtP lethal 97 and RN4220 kill 88.
`CCCCOC(=O)CSc1n[nH]c(=O)[nH]c1=O` gave SSB-PriA inh inactive, Sa ugtP lethal inactive, MazF activator inactive, BJeLR lethal inactive and RN4220 kill inactive.
